This note sets out measurements from PubChem BioAssay (NCI).

Values joined by “and” are separate entries in the source; they are usually repeats but may differ in a detail not shown here. Identical values can stand only once. Compounds without any hit were thinned out: in the full panel of roughly 83,000, 20% have a hit.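 A percent growth of 40 corresponds to 60% growth inhibition; 0 means no net growth; -100 means all cells died. Active threshold: below 10.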 Active and inactive are the calls of the source.

The test relates to MDA-MB-468 breast. The test can be described thus: NCI-60 one-dose screen, 48 h (100 = growth as untreated, 0 = no growth, -100 = all killed). The conditions noted are these: 10 µM unless noted.
Regarding `CC(C)OP(=O)(OC(C)C)c1ncc(-c2ccc(C(F)(F)F)cc2)c(NC2CCCCCC2)n1`, the growth was 12.8% [33.3 µM] (inactive).
In the case of `CCN1C(=O)N(CC)C2SC(N/N=C/c3ccc(F)cc3)=NC21` (stereo not given), the growth is 36.8% (inactive).
With `O=S(=O)(O)CCl`, the growth was 108% (inactive).
For `O=C(Nc1cccc([N+](=O)[O-])c1)NN1CCCCCC1`, the growth was 88.7% (inactive).
Next, `C=C1C(=O)O[C@H]2[C@H]1CC/C(COC(=O)NCCCCNC(=O)OC/C1=C/CC[C@@]3(C)O[C@H]3[C@H]3OC(=O)C(=C)[C@@H]3CC1)=C\CC[C@@]1(C)O[C@@H]21`: -14.8% (active); `COC(=O)[C@]12CC[C@@H](C(C)=O)[C@@H]1[C@H]1CC[C@@H]3[C@@]4(C)C/C(=C/c5cccnc5)C(=O)C(C)(C)[C@@H]4CC[C@@]3(C)[C@]1(C)CC2`: 55.7% (inactive).
The figure for `C[C@H](NC(=O)[C@@H]1CSSC[C@@H](NC(=O)c2nc3ccccc3cc2O)C(=O)NCC(=O)N1C)c1ccccc1` is 41.4% (inactive); for `COc1ccc(/C=C(\C#N)c2cc3ccccc3n2C)cc1` it is 27.6% (inactive).
Turning to `Cc1cc(O)c(C(C)C)cc1S(=O)(=O)O` (tested in a mixture with another compound), the growth is 91.8% (inactive) and -40.1% (active) and 115% (inactive).
Regarding `CCC(CC)n1c(C)cc(=O)n1C(CC)CC`, the growth was 91.2% (inactive).
Next, `O=[N+]([O-])c1cccc(-c2nc3sccn3c2-c2ccnc(NCCNS(=O)(=O)c3ccc(C(F)(F)F)cc3)n2)c1`: 28.3% (inactive); `O=C(Nc1ccccc1)Oc1cccc2cccnc12`: 96.9% (inactive); `COCCn1cc(-c2nc(-c3cc4cccnc4[nH]3)cs2)c2cc(OC)ccc21`: -24% (active).
The figure for `Cn1cc(-c2csc(-c3cn(CCO)c4ccc(F)cc34)n2)c2cccnc21` is -16.5% (active); for `COc1ccc(C2=C(c3ccccc3)c3ccc(OC(C)=O)cc3OC2(C)C)cc1` it is 86.2% (inactive); for `O=C(Nc1cccc2[nH]c(C(F)(F)F)nc12)c1ccc(-n2cnnn2)cc1` it is 80% (inactive).
With `Cc1ccc2c(n1)C(=O)C(Cl)=C(Nc1ccc(C)c(C)c1)C2=O`, the growth was -25.3% (active).
For the compound `CN1C(=O)N(C)C2Nn3c(s/c(=C\c4ccc(C(F)(F)F)cc4)c3=O)=NC21` (stereo not given), the growth is 98.5% (inactive).
Next, `CCN(CC)CCCC(C)NCCCNc1cccc2cccnc12` (stereo not given): 90% (inactive); `COc1ccc(/C=N/NC(=O)c2[nH]c3ccc(Br)cc3c2-c2ccccc2)s1`: -24% (active).
For the compound `COc1ccc(-c2nnc(N3CCN(C(=O)CN4CCN(c5ccc(OC)cc5)CC4)CC3)nc2-c2ccc(OC)cc2)cc1`, the growth is -54.8% (active).
Take `COc1ccccc1N1CCCCC1`: the growth was 118% (inactive).
As to `CN1C(=O)CNC(=O)[C@H](NC(=O)c2nc3ccccc3cc2O)CSSC[C@H]1C(=O)NCCCc1nc2ccccc2cc1O`, the growth was 22.3% (inactive).
Turning to `S=C1CC(=S)NC(=S)N1`, the growth is 95.8% (inactive).
On to `O=C(c1ccccc1)C(c1ccccc1)N1CCOCC1` (stereo not given), for which the growth was 103% (inactive).
Next, `COc1ccc(/C=C2/CN(C(=O)c3ccccc3F)C/C(=C\c3ccc(OC)cc3)C2=O)cc1`: 1.01% (active).
The figure for `Cc1c(CN)cc(-c2ccc(Cl)cc2)n1-c1ccccc1` is 18.7% (inactive); for `COc1ccc(/C=C/C(=O)c2ccc(Oc3ncnc4ccccc34)cc2)cc1OC` it is 28.4% (inactive); for `COc1cc(/C=C/C(=O)N2CCN(C(=O)/C=C/c3cc(OC)c(OC)c(OC)c3)CC2)cc(OC)c1OC` it is 102% (inactive).
As to `CN1CCN(C2CCN(C(=O)Nc3cc(Oc4ccc(NC(=O)C5(C(=O)Nc6ccc(F)cc6)CC5)c(F)c4)ccn3)CC2)CC1`, the growth is -70.7% (active) and 96.6% (inactive).
The figure for `Fc1ccc(-c2nnc(/C=C/c3cn(-c4ccccc4)nc3-c3ccccc3)o2)cc1` is 103% (inactive); for `O=C1CSC(c2ccc(O)cc2)N1c1nnc(Cn2cnnc2)o1` (stereo not given) it is 48% (inactive).
Next, `NC(=O)c1c(NC(=S)Nc2ccc(OC(F)(F)F)cc2)sc2c1CCC1(C2)OCCO1`: 94.7% (inactive); `Clc1cc(Cl)cc(N2N=C(c3cccc(Nc4ccncc4)c3)CC2c2ccccc2)c1` (stereo not given): 37.9% (inactive); `C[C@H]1[C@H](C)CC[C@]2(C(=O)O)CC[C@]3(C)C(=CC[C@@H]4[C@@]5(C)C/C(=C/c6cccnc6)[C@H](O)C(C)(C)[C@@H]5CC[C@]43C)[C@H]12`: 5.39% [100 µM] (active).
Next, `O=Nc1c(-c2c(O)[nH]c3ncccc23)[nH]c2ccccc12`: 28.4% (inactive).
Take `CCCCC(O)Cn1ncc(C(=O)OCC)c1NC(=O)NCc1ccccc1C(F)(F)F` (stereo not given): the growth is 98.7% (inactive).
Next, `CCCCC1(CC)COC(CCC)OC1` (stereo not given): 99.7% (inactive); `O=C(CC1(O)C(=O)Nc2c(Cl)ccc(Cl)c21)c1ccc(Cl)cc1Cl` (stereo not given): 103% (inactive).
Next, `Cc1ccc(C2C=C(c3ccc(Cl)cc3)N=C3SC=CN32)c(Br)c1` (stereo not given): 69.7% (inactive).
